# Source: PubChem BioAssay (NCI)
# This is part of a sample that, as a whole, favours compounds with a hit. Of some 83,000 tested, about 20% had one in any assay.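 Single-dose data. Exposure time 48 hours. Values below 10 considered active.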 Unmarked numbers belong to inactive results. The source made the active and inactive calls.
# Columns and labels:
# Experiment in all cases: NCI-60 one-dose screen, 48 h (100 = growth as untreated, 0 = no growth, -100 = all killed)
# Conditions in all cases: 10 µM unless noted
# NCI-H23 lung = test system: NCI-H23 lung
# NCI-H226 lung = test system: NCI-H226 lung
# NCI-H322M lung = test system: NCI-H322M lung
# HOP-62 NSCLC = test system: HOP-62 NSCLC
# NCI-H460 lung = test system: NCI-H460 lung
# HOP-92 NSCLC = test system: HOP-92 NSCLC
# A549/ATCC NSCLC = test system: A549/ATCC NSCLC
# 786-0 renal = test system: 786-0 renal
# COLO 205 colon = test system: COLO 205 colon
# DU-145 prostate = test system: DU-145 prostate
# K-562 leukemia = test system: K-562 leukemia
# MALME-3M melanoma = test system: MALME-3M melanoma
# MDA-MB-231 breast = test system: MDA-MB-231 breast
# RXF 393 renal = test system: RXF 393 renal
# SF-268 CNS = test system: SF-268 CNS
# SF-295 CNS = test system: SF-295 CNS
# SF-539 CNS = test system: SF-539 CNS
# UACC-257 melanoma = test system: UACC-257 melanoma
# M14 melanoma = test system: M14 melanoma
# NCI-H522 lung = test system: NCI-H522 lung
Structure (SMILES),growth (NCI-H23 lung),growth (NCI-H226 lung),growth (NCI-H322M lung),growth (HOP-62 NSCLC),growth (NCI-H460 lung),growth (HOP-92 NSCLC),growth (A549/ATCC NSCLC),growth (786-0 renal),growth (COLO 205 colon),growth (DU-145 prostate),growth (K-562 leukemia),growth (MALME-3M melanoma),growth (MDA-MB-231 breast),growth (RXF 393 renal),growth (SF-268 CNS),growth (SF-295 CNS),growth (SF-539 CNS),growth (UACC-257 melanoma),growth (M14 melanoma),growth (NCI-H522 lung)
CN(C)CCN1C(=O)c2cccc3c(N)ccc(c23)C1=O,44.3%,23.9%,58.5%,58.1%,-5.38% (active),19.9%,6.47% (active),36.9%,8.15% (active),25.9%,2.08% (active),46.7%,58.3%,4.79% (active),17.5%,21.4%,19.4%,9.42% (active),34.4%,–
O=c1nc2oc3ccc4ccccc4c3cc-2s1,45.5%,37.5%,35%,23%,11.1%,14.2%,35.1%,23%,30.4%,19%,11.9%,45.2%,42.7%,-18.5% (active),40.8%,9.97% (active),-25.1% (active),51.6%,-33.4% (active),–
COc1cc(C(=O)Oc2ccccc2OC(=O)c2cc(OC)c(OC)c(OC)c2)cc(OC)c1OC,86.8%,107%,108%,88.1%,114%,83.4%,85.3%,118%,103%,109%,100%,130%,85.5%,89.5%,84%,115%,88.5%,86.7%,116%,–
CCCc1cc(=O)n2c(C(=O)Nc3ccc(F)cc3)c(C(=O)Nc3ccc(F)cc3)sc2n1,81.9% [30 µM],69.5% [30 µM],54.8% [30 µM],27.8% [30 µM],52% [30 µM],-36.3% [30 µM] (active),34.1% [30 µM],17.6% [30 µM],71.4% [30 µM],82.1% [30 µM],75.1% [30 µM],38.5% [30 µM],44.2% [30 µM],10.4% [30 µM],18.1% [30 µM],73% [30 µM],63.2% [30 µM],67.2% [30 µM],70.9% [30 µM],–
COc1cc2c(cc1-c1c(C)noc1C)ncc1nc(C3CCC(F)(F)CC3)n([C@H](C)COC(F)F)c12,60.1%,51.1%,42.6%,36.9%,56.4%,32%,40%,46.9%,25.1%,71.4%,30.5%,67.5%,44.1%,55.8%,67.4%,49.3%,34%,34.9%,45.9%,–
Cc1cc(C)nc(SC2=C(Nc3cc(Cl)ccc3O)C(=O)N(Cc3ccccc3)C2=O)n1,91.4% [30 µM],85.1% [30 µM],-32% [30 µM] (active),102% [30 µM],97.4% [30 µM],42.9% [30 µM],46.6% [30 µM],83.4% [30 µM],112% [30 µM],95.8% [30 µM],58.5% [30 µM],-56.7% [30 µM] (active),64.5% [30 µM],58.7% [30 µM],93.8% [30 µM],112% [30 µM],118% [30 µM],83.5% [30 µM],95.2% [30 µM],–
O=C1NC(=S)N[C@H]1CC(=O)n1cnc2ccccc21,92.3%,93.6%,105%,93%,104%,96.1%,105%,102%,111%,109%,114%,98.2%,101%,99.7%,100%,100%,99%,116%,96.8%,–
COc1cc2nc(N3CCCC3)nc(Nc3ccccc3)c2cc1OC,2.6% (active),29.2%,19.3%,16.3%,-42.1% (active),-25.9% (active),-39.8% (active),-90.5% (active),-84.1% (active),9.82% (active),-11.6% (active),-85.9% (active),-69.4% (active),-84.5% (active),-0.197% (active),-63.2% (active),-87.4% (active),-84.2% (active),-70.7% (active),–
C#CC(F)(F)[C@]1(O)CC[C@H]2[C@@H]3CCC4=CC(=O)CCC4=C3[C@@H](c3ccc(C4CC4)cc3)C[C@@]21C,-53.3% (active),63.3%,88.4%,9.06% (active),57.1%,-60.2% (active),11.5%,-77.3% (active),29.5%,30.3%,14.3%,-71.7% (active),-10.3% (active),31.1%,-60.5% (active),-59.6% (active),-84.3% (active),77.8%,62.2%,–
CC(C)c1c(C(=O)c2ccccc2)c(-c2ccccc2)c(-c2ccc(F)cc2)n1CC[C@@H](O)C[C@@H](O)CC(=O)O,56.8%,62.2%,58.6%,90.1%,87.5%,–,100%,77.5%,55.3%,105%,71.3%,85.2%,–,36.6%,34.7%,30.7%,80%,83.8%,63.8%,25.9%
CCn1c(Cc2ccccc2Nc2c(Cl)cccc2Cl)nnc1SCC(=O)NN1C(=O)/C(=C/c2cc(OC)c(O)c(OC)c2)SC1=S,48.3%,40.7%,42.2%,29.9%,22.1%,11.1%,60.9%,26.3%,44.9%,48.8%,19.4%,40.4%,60.9%,12.9%,36.4%,23.5%,13%,63.7%,19.5%,–
